Data from PubChem BioAssay AID1860 (The Scripps Research Institute Molecular Screening Center, 2009).
The other results are listed elsewhere or left out. Unmarked numbers belong to inactive results. Calls of active or inactive are those of the source. Rule as the data show it: active = inhibition above about 8%; inactive = the rest.

Test system: VIM-2 metallo-beta-lactamase [Pseudomonas aeruginosa]
Experiment: P. aeruginosa VIM-2 enzyme inhibition – biochemical, epi-absorbance, HTS, confirmation (AID 1860);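 also: 0% = enzyme with vehicle and 100% = no enzyme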
Conditions: purified VIM-2 enzyme, nitrocefin absorbance; at 5.6 µM; active compounds read high

Row | SMILES | inhibition
1 | Oc1ccc2ccc3cccc[n+]3c2c1 | 30.2% (active)
2 | Cc1cc2nc3c(=O)n(Cc4ccccc4)c(=O)[nH]c3nc2cc1N | 16.6% (active)
3 | CCC(=C/c1sc2ccc3ccccc3c2[n+]1C)/C=C1\Sc2ccc3ccccc3c2N1C | 12% (active)
4 | CN1C(=O)c2cccc3c(N)ccc(c23)C1=O | 48.4% (active)
5 | Cc1nn(C)cc1N1C(=O)c2cccc3c(N)ccc(c23)C1=O | 35.2% (active)
6 | NS(=O)(=O)c1ccc(NC(=O)COC(=O)c2c3c(nc4ccccc24)/C(=C\c2ccc4c(c2)OCO4)CCC3)cc1 | -1.18%
7 | c1ccc(-c2nccc(-c3ccc(-n4cnc5ccccc54)cc3)n2)nc1 | 71.7% (active)
8 | NC(=O)c1ccc(NC(=O)COC(=O)c2c3c(nc4ccccc24)/C(=C\c2ccc4c(c2)OCO4)CCC3)cc1 | -0.41%
9 | Nc1c(C(=O)c2cccs2)sc2nsc(SCCN3CCCCC3)c12 | 31.7% (active)
10 | COc1cc(/C=C2/SC(=S)N(Cc3ccccc3)C2=O)cc(OC)c1O | 13.7% (active)
11 | C/C(=N\Nc1ccc(S(N)(=O)=O)cc1[N+](=O)[O-])c1cccs1 | 17.3% (active)
